# In the library only some 12% were active in any assay of this set; here they are far more common.
# Pf growth 48h – inhibits P. falciparum growth in the first generation, 48 h. P. falciparum luciferase growth in erythrocytes, 48 h. Potency, µM (doses to about 28.7 µM), without a hit: at the highest dose activity change, negative = inhibition, most hits filed as inhibitors. 310,000 tested, 5.9% active; further: potency means the concentration at half of the fitted maximal effect; on the % scale 0 is the no-effect control and ±100 the full control effect
#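 Compounds are pin-transferred into medium, infected erythrocytes (2% hematocrit, 0.1% parasitemia final) are added, and plates sit one parasite generation at 37 C in 5% CO2. Detection reagent is then added and luminescence measured.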
# AmpC inh detg – AmpC beta-lactamase inhibition with detergent present; 370,000 tested, 0.041% active; Potency, µM (titrated, usually from 114 µM), inactives show top-dose activity change, negative = inhibition, usual class: inhibitors; AID 485294; AmpC hydrolysis of nitrocefin, absorbance 480 nm, 0.01% Triton; P00811;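 further: potency means the concentration at half of the fitted maximal effect; 0% = no-compound wells and -100% = no-enzyme wells; nearly all actives have a fitted effect of over 25% in size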
# Target sequence (P00811 whole entry, looked up): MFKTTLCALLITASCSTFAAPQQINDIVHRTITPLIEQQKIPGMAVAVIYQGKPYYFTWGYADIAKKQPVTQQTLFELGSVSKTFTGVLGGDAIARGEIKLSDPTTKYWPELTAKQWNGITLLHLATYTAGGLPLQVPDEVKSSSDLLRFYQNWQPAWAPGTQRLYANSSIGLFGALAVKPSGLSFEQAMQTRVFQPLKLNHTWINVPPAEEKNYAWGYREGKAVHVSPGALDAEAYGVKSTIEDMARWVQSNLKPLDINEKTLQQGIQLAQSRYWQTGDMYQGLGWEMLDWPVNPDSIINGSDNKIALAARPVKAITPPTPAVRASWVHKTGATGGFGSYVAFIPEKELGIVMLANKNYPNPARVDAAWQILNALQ
#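 AmpC (5.3 nM in the dispensed reagent) in 20 mM phosphate pH 7.0 with 0.01% (detergent screen) or 0.0001% Triton X-100 was preincubated with compounds for 15 min at room temperature. Nitrocefin was then added from an 800 uM solution, and hydrolysis was followed at 480 nm.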
# Pf growth 96h – P. falciparum growth inhibition at 96 hours; P. falciparum luciferase reporter growth, 96 h; 320,000 tested, 6.9% active; AID 504834; Potency, µM (series often up to 28.7 µM), without a hit: top-dose activity change, negative = inhibition, usual class: inhibitors; further: potency means the concentration at half of the fitted maximal effect; on the % scale 0 is the no-effect control and ±100 the full control effect
#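 P. falciparum expressing integrated firefly luciferase, in erythrocytes at 2% hematocrit, 0.05% parasitemia, incubated with compounds 96 h at 37 C, 5% CO2. Growth inhibition read as loss of luminescence; two-generation exposure targets delayed-death apicoplast inhibitors.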
# Sm TGR block – inhibitors of Schistosoma mansoni thioredoxin glutathione reductase; Q962Y6; purified TGR, DTNB reduction, TNB absorbance 405 nm; Potency, µM (highest dose often 114 µM), for the others: at the highest dose activity change, negative = inhibition, actives largely listed as inhibitors; 360,000 tested, 3% active; AID 485364; further: potency means the concentration at half of the fitted maximal effect; on the % scale 0 is the no-effect control and ±100 the full control effect; nearly all actives have a fitted effect of over 60% in size
#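 First, TGR (20 nM dispensed) and NADPH were mixed with compound. Second, a 15 min room-temperature incubation followed. Third, further NADPH and then DTNB were added to start the reaction. Finally, TNB absorbance was monitored kinetically.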
# AmpC inh no detg – AmpC beta-lactamase inhibition without detergent; Potency, µM (doses to about 57.1 µM), inactives show at the highest dose activity change, negative = inhibition, hits mostly inhibitors; AmpC nitrocefin hydrolysis, absorbance 480 nm, 0.0001% Triton; 330,000 tested, 0.52% active; AID 485341; P00811;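 further: potency means the concentration at half of the fitted maximal effect; plate controls were no compound for no effect and no enzyme for full effect; nearly all actives have a fitted effect of over 20% in size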
#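 AmpC (5.3 nM in the dispensed reagent) in 20 mM phosphate pH 7.0 with 0.01% (detergent screen) or 0.0001% Triton X-100 was preincubated with compounds for 15 min at room temperature. Nitrocefin was then added from an 800 uM solution, and hydrolysis was followed at 480 nm.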
# SARS PLpro yeast-1 – SARS-CoV PLP inhibition in yeast | AID 485353 | Potency, µM (titrated, usually from 32.9 µM), for inactives: at the top dose activity, positive = growth rescue, hits mostly activators | 330,000 tested, 0.19% active | S. cerevisiae expressing SARS-CoV PLpro, growth rescue; calls by dose curve; further: potency means the concentration at half of the fitted maximal effect; 0% is about no effect; nearly all actives have a fitted effect of over 55% in size
# SARS PLpro yeast-2 – Validates SARS-CoV PLpro inhibitor hits in yeast | calls only | AID 652038 | yeast expressing SARS-CoV PLpro, growth phenotype rescue | shares compounds with SARS PLpro yeast-1 | 1,000 tested, 19% active; call rule not given here
# Starred values were filed as active, the others as inactive; i = inactive; ? = inconclusive; . = no result shown; + = active, no number; [ ] = remark or other dose. Unless noted, the call rests on the fitted dose curve; in most records, active means well fitted curve in the direction sought with a large enough effect; inconclusive means small, poorly fitted or top-dose-only effect, or another doubt; inactive means no such curve, though single readings can be large; an effect the other way counts as inactive or inconclusive.
SMILES,Pf growth 48h,AmpC inh detg,Pf growth 96h,Sm TGR block,AmpC inh no detg,SARS PLpro yeast-1,SARS PLpro yeast-2
COc1ccc(C(NC(C)=O)c2cc(Cl)c3cccnc3c2O)cc1 (centres undefined),?,?,?,-31.7%,2.8%,10µM*,i
COc1ccc(NC(=O)CN(C)CC(=O)c2[nH]c(C)c(C(C)=O)c2C)cc1,?,2.8%,0.6%,?,-29.6%,2.0%,.
CC(=O)Oc1ccc(-c2nc3ccccc3c(=O)o2)cc1,?,-2.8%,16.6%,2.9%,-21.7%,6.6%,.
Cc1ccc2[nH]c(C)c(CC(=O)O)c2c1,?,-3.8%,.,?,-21.7%,-10.5%,.
CC(C)NC(=O)C1CCC(Cn2c(=O)c3sccc3n(CC(=O)NCc3ccccc3)c2=O)CC1 (centres undefined),.,-1.4%,.,-0.1%,.,.,.
COc1ccc(C(=O)C(CO)Oc2ccccc2OC)cc1OC (centres undefined),12.4%,-6.0%,?,3.1%,3.0%,1.0%,.
CC(C)CCNC(=S)Nc1ccccc1F,-1.0%,0.8%,?,-1.0%,-12.9%,?,+
COc1ccc(C2C3=C(CC(c4ccco4)CC3=O)Nc3ccccc3N2C(C)=O)cc1 (centres undefined),-1.7%,?,-24.9%,15.3%,6.2%,0.2%,.
CN1CCN(C(=O)c2ccc(S(=O)(=O)c3ccc(Br)cc3)cc2)CC1,-20.0%,?,.,-7.2%,45.4%,11.2µM*,i
CCCN(CC(=O)Nc1ccc(C)cc1Br)CC(=O)Nc1ccc(F)c(F)c1F,?,-6.3%,?,-9.5%,42.7%,?,i
CC(C(=O)c1ccccc1)N1C(=O)c2ccccc2C1=O (centres undefined),1.8%,-2.2%,-1.6%,-1.6%,-7.9%,?,i
Cc1cc(-c2ccccc2)nc(N/N=C/c2ccc(O)cc2)n1,?,-0.2%,?,0.2%,-39.1%,-2.1%,.
COc1ccc(/C=N/NC(=S)Nc2cc(S(=O)(=O)N3CCOCC3)ccc2N2CCOCC2)cc1O,?,-6.4%,?,0.0%,36.3%,14.4%,.
CC(=NC(C)C)C1=C(O)CCC1=O,45.1%,-9.9%,77.7%,-4.3%,-7.3%,?,i
COc1ccc(-c2nc(SCC(=O)Nc3ccc4c(c3)OCO4)c(-c3ccccc3)[nH]2)cc1,.,4.9%,.,-1.0%,.,.,.
COc1ccccc1CNC(=O)C1CCCN(c2nn3cc(-c4ccc(F)cc4)nc3s2)C1 (centres undefined),.,18.6%,.,0.4%,.,.,.
CCN(NC(=O)C(O)(c1ccccc1)c1ccccc1)C(=O)c1ccccc1,11.0%,-16.3%,27.1%,-0.9%,-20.9%,14.1µM*,i
Cc1ccc(OCc2ccccc2C)c([N+](=O)[O-])n1,14.0%,2.4%,-4.4%,1.5%,-19.3%,-21.2%,.
Cc1ccc(/C=C/C(=O)OCC(=O)Nc2cccc(S(=O)(=O)N(C)C)c2)o1,48.2%,?,-2.7%,?,-19.0%,3.16µM*,i
CC1CSc2ccccc2NC1=S (centres undefined),-7.1%,?,-29.0%,-5.0%,-18.0%,10µM*,+
O=[N+]([O-])c1cccc(-c2ccc(/C=N/NC(=S)Nc3ccccc3)o2)c1,?,?,3.2%,-3.8%,?,?,+
O=C(N/N=C/c1cc(Cl)ccc1O)c1ccc(Br)cc1,?,?,11.8%,-9.6%,-49.9%,?,i
Cn1c(N)c(C(=O)COC(=O)c2cc(-c3ccccc3)nc3ccccc23)c(=O)n(Cc2ccccc2)c1=O,-3.9%,-13.7%,-23.8%,-7.1%,?,-21.8%,.
Cc1nc(N/N=C/c2ccccc2)nc(N(C)c2ccccc2)c1[N+](=O)[O-],0.0%,-2.4%,?,-2.3%,-18.3%,-0.6%,.
Cc1nn(Cc2ccccc2)c(C)c1/C=N/NC(=O)CNc1cccc(C(F)(F)F)c1,?,-12.7%,?,-1.9%,62.2%,11.2µM*,i
SMILES,Pf growth 48h,AmpC inh detg,Pf growth 96h,Sm TGR block,AmpC inh no detg,SARS PLpro yeast-1,SARS PLpro yeast-2
Cc1ccc(C(=O)c2oc3ccccc3c2NC(=O)COc2ccccc2C)cc1,.,23.7%,.,17.7%,.,.,.
CC(C)C(=O)Nc1cccc(C(=O)Nc2nnc(C(C)(C)C)s2)c1,41.5%,-6.8%,81.3%,5.4%,-12.1%,?,i
CCOc1c2ccc(C(=O)NCC34CC5CC(CC(C5)C3)C4)cc2nn1CC,-33.1%,?,?,3.6%,142.8%,5.2%,.
Cc1c(C(=O)N(Cc2ccc(Cl)cc2)CC2CCCO2)oc2ccc(F)cc12 (centres undefined),.,19.1%,.,2.3%,.,.,.
Cn1c(=O)c(Cc2ccccc2)c(O)c2ccccc21,-2.7%,1.1%,.,-21.8%,-4.4%,10µM*,?
O=[N+]([O-])c1ccc(-c2csc(N/N=C/c3cccnc3)n2)cc1,1.7%,0.2%,3.4%,-14.7%,-23.3%,-1.3%,.
COc1cc(C(=O)NCC(=O)N/N=C(/C)c2cccs2)cc(OC)c1OC,0.0%,-4.2%,1.65µM*,5.6%,5.9%,?,i
COc1ccc(NC(=S)NN2C(C)CCCC2C)cc1 (centres undefined),5.8%,-2.0%,-27.7%,4.5%,-20.3%,12.6µM*,+
COc1ccc(-c2nn(-c3ccccc3)cc2/C=N/NC(=S)NC(C)C)cc1OC,?,-12.2%,?,-0.9%,-30.8%,7.08µM*,+
Cc1nc2ccc(S(=O)(=O)NC(CC(C)C)C(=O)NCc3ccc(Cl)cc3)cc2s1 (centres undefined),.,-0.8%,.,-2.2%,.,.,.
COc1cccc(C(CNC(=O)C2CCN(C(=O)Nc3ccccc3)CC2)N(C)C)c1 (centres undefined),?,9.9%,-9.4%,?,4.4%,?,i
O=C(OCc1cc(=O)oc2cc(O)ccc12)c1cc(S(=O)(=O)N2CCOCC2)ccc1F,28.3%,?,3.3%,2.9%,-24.5%,2.3%,.
O=C(c1ccccc1Cc1ccccc1)N1CCN(S(=O)(=O)c2ccccc2)CC1,-27.6%,?,?,-26.2%,51.9%,1.7%,.
O=[N+]([O-])c1ccc(/C=N/N2CCN(c3ccncc3S(=O)(=O)N3CCCCC3)CC2)cc1,?,?,4.15µM*,0.0%,-28.9%,3.16µM*,i
Cc1ccc(-n2c(C)cc(/C=N/NC(N)=S)c2C)cc1,?,-9.9%,125.5%,-11.5%,-46.4%,11.2µM*,+
Cc1cccc(C)c1NC(=O)COC(=O)C1C2CC3OC(=O)C1C3C2 (centres undefined),26.0%,-5.6%,22.9%,-19.6%,-11.3%,11.2µM*,i
CC1=C(C(=O)OCc2ccccc2)C(c2cccc(Cl)c2Cl)CC(=O)N1 (centres undefined),.,21.5%,.,18.9%,.,.,.

# Screening results from PubChem BioAssay.
